{"source": "PubChem BioAssay", "note": "Unmarked numbers belong to inactive results. Calls of active or inactive are those of the source.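 The calls were made as follows: active = growth inhibition above 50% at the single 2 µM test dose, taken to imply half-maximal potency below 2 µM; inactive = the rest.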"}
{"assay": "antimalarial activity against Dd2 strain (AID 2302);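 also: 0% = DMSO untreated growth and 100% = chloroquine plus artemisinin killed control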", "settings": "P. falciparum Dd2 in RBCs, LDH growth readout, 72 h; at 2 µM; active compounds read high"}
{"compound": "O=C(/C=C/c1ccc(Cl)c(Cl)c1)NCCCCCN1CCC(NC(=O)c2ccc(F)cc2F)CC1", "growth inhibition": "11%"}
{"compound": "CN1CCCN(Cc2cccc(-c3cccc(NC(=O)c4cccc(Cl)c4)c3)c2)CC1", "growth inhibition": "20%"}
{"compound": "Cc1cc(C(=O)NCc2ccc(-c3c(C)noc3C)cc2)n(-c2ccc(Cl)cc2)n1", "growth inhibition": "98% (active)"}
{"compound": "CC(=O)NCCNCc1cccc(C(=O)NCc2cccc(C(F)(F)F)c2)c1", "growth inhibition": "-2%"}
{"compound": "CC(=NN=C(N)N)c1ccc2ccc3ccccc3c2c1", "growth inhibition": "23%"}
{"compound": "CCCNC(=O)Nc1cc2cc(-c3cccc(CN4CCCCC4)c3)ccc2n2c(C)nnc12", "growth inhibition": "50% (active)"}
{"compound": "CC(CCc1ccccc1)NCC(O)c1ccc2c3c(cccc13)C(=O)N2C", "note": "(centres undefined)", "growth inhibition": "57% (active)"}
{"compound": "Cc1cc2c(cc1C(F)(F)F)N(C(=O)Nc1cc(C(=O)NCCN(C)C)cc(C(F)(F)F)c1)CC2", "growth inhibition": "50% (active)"}
{"compound": "CN1CCN(c2ccnc3ccc(NC(=O)Cc4ccc5ccccc5c4)cc23)CC1", "growth inhibition": "89% (active)"}
{"compound": "N#Cc1ccc(CN2CCC(NC(=O)c3ccc(-c4nnc(-c5cccc6ccccc56)o4)cc3)CC2)cc1", "growth inhibition": "14%"}
{"compound": "COc1cc(Cc2cnc(N)nc2N)cc(OCCCCCC(=O)O)c1OC", "growth inhibition": "2%"}
{"compound": "COc1ccc(CNCc2cccc(-c3cccc(-c4nc5ccc(F)cc5[nH]4)c3)c2)cc1", "growth inhibition": "55% (active)"}
{"compound": "CC(=O)Nc1cccc(CN(Cc2ccc(-c3ccc(CNCc4cccnc4)cn3)cc2)C(=O)Cc2cccnc2)c1", "growth inhibition": "65% (active)"}
{"compound": "COc1ccc(NC(=O)Nc2cccc(-c3ccc(-c4nc5c(C)cccc5[nH]4)s3)c2)cc1", "growth inhibition": "32%"}
